For 4 compounds, outcome and AC50 results are on record in PubChem BioAssay (EPA / NIEHS).

Activity calls are given as the source filed them. The calls were made as follows: active = hit-call score of the fitted dose curve at least 0.9, where 1 is the maximum; inactive = score below 0.9.

Holding throughout (conditions): mRNA level, 48 h; actives raise or lower the signal
Read-out in assay [1]: Cyclin D2 (CCND2), CCND2 (gene 894)
As to the kind of experiment: LTEA_HepaRG_CCND2: Life Technologies and Expression Analysis (LTEA) Assay for Cyclin D2 (CCND2) using HepaRG (AID 2283449).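 Also: CCND2 transcript measured by TaqMan qRT-PCR and normalised to three housekeeping genes.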 In outline: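 In this HepaRG study, an eight-point concentration series (max 100 uM, 0.5% DMSO) is applied for 48 h. CCND2 mRNA change is derived by qRT-PCR normalised to ACTB, GAPDH and POLR2A.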

Read-out in assay [2]: Cyclin Dependent Kinase Inhibitor 1A (CDKN1A), CDKN1A (gene 1026)
As to the kind of experiment: LTEA_HepaRG_CDKN1A: Life Technologies and Expression Analysis (LTEA) Assay for Cyclin Dependent Kinase Inhibitor 1A (CDKN1A) using HepaRG (AID 2283450). The essentials:
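Read-out is CDKN1A mRNA by TaqMan qRT-PCR, normalized to three housekeeping genes and fitted in both directions against the DMSO baseline. Human HepaRG cells were treated 48 h with test chemicals up to 100 uM in half-log steps, 0.5% DMSO.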

Read-out in assay [3]: Cyclin D1 (CCND1), CCND1 (gene 595)
The experiment in a line: LTEA_HepaRG_CCND1: Life Technologies and Expression Analysis (LTEA) Assay for Cyclin D1 (CCND1) using HepaRG (AID 2283451). The essentials:
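HepaRG plated 48 h, medium switched to serum-free induction medium, chemicals added in duplicate (top 100 uM, half-log steps, 0.5% DMSO) for 48 h, cells lysed, RNA measured by TaqMan qRT-PCR.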

Read-out in assay [4]: catalase (CAT), CAT (gene 847)
As to the kind of experiment: LTEA_HepaRG_CAT: Life Technologies and Expression Analysis (LTEA) Assay for catalase (CAT) using HepaRG (AID 2283452). The essentials:
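Differentiated HepaRG cells in serum-free induction medium were dosed 48 h in duplicate, eight half-log concentrations from 100 uM in 0.5% DMSO. Transcript measured by TaqMan qRT-PCR, normalised to ACTB/GAPDH/POLR2A, fitted bidirectionally against DMSO.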

Read-out in assay [5]: flavin-containing dimethylaniline monooxygenases 3 (FMO3), FMO3 (gene 2328)
As to the kind of experiment: LTEA_HepaRG_FMO3: Life Technologies and Expression Analysis (LTEA) Assay for flavin-containing dimethylaniline monooxygenases 3 (FMO3) using HepaRG (AID 2283453). The essentials: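 FMO3 transcript quantified by TaqMan qRT-PCR against three housekeeping genes after 48 h chemical exposure of HepaRG cells. Eight-point half-log series, top 100 uM, 0.5% DMSO vehicle; phenobarbital 1mM induction control; up- or down-regulation fitted.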

Read-out in assay [6]: Cytochrome P450 (CYP1A1), CYP1A1 (gene 1543)
As to the kind of experiment: LTEA_HepaRG_CYP1A1: Life Technologies and Expression Analysis (LTEA) Assay for Cytochrome P450 (CYP1A1) using HepaRG (AID 2283454). The essentials: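 HepaRG, 48 h post-plating switched to serum-free induction medium; 8-pt conc-response (top 100 uM, half-log, 0.5% DMSO), duplicates, 48 h. Lysis in RLT, TaqMan qRT-PCR for CYP1A1; gain or loss vs DMSO.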

Read-out in assay [7]: Forkhead box O1 (FOXO1), FOXO1 (gene 2308)
The experiment in a line: LTEA_HepaRG_FOXO1: Life Technologies and Expression Analysis (LTEA) Assay for Forkhead box O1 (FOXO1) using HepaRG (AID 2283456). The essentials: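 Using one lot of HepaRG hepatic cells kept in 0.5% DMSO, the team applied test chemicals in duplicate, half-log dilutions from 100 uM, for 48 h. Expression, normalised to ACTB/GAPDH/POLR2A, was compared with vehicle in either direction.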

Read-out in assay [8]: Forkhead box O3 (FOXO3), FOXO3 (gene 2309)
The experiment in a line: LTEA_HepaRG_FOXO3: Life Technologies and Expression Analysis (LTEA) Assay for Forkhead box O3 (FOXO3) using HepaRG (AID 2283459). In outline: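 Gene-expression endpoint: FOXO3 transcript level by qRT-PCR in HepaRG cultures treated 48 h with chemicals up to 100 uM (half-log, 0.5% DMSO vehicle).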

Read-out in assay [9]: ABC Transporter (ABCB1), ABCB1 (gene 5243)
The experiment in a line: LTEA_HepaRG_ABCB1: Life Technologies and Expression Analysis (LTEA) Assay for ABC Transporter (ABCB1) using HepaRG (AID 2283460). The essentials: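 Human liver HepaRG line treated 48 h with up to 100 uM compound (eight half-log points, 0.5% DMSO); ABCB1 mRNA change fitted bidirectionally against DMSO controls.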

Read-out in assay [10]: growth arrest and DNA damage 45 (GADD45B), GADD45B (gene 4616)
The experiment in a line: LTEA_HepaRG_GADD45B: Life Technologies and Expression Analysis (LTEA) Assay for growth arrest and DNA damage 45 (GADD45B) using HepaRG (AID 2283461). In outline:
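HepaRG, ~100,000 cells/well, 48 h plating; serum-free induction medium; cpd 100 uM top, half-log x8, 0.5% DMSO, duplicate, 48 h; lysis in RLT, RNA isolation, qRT-PCR; norm ACTB/GAPDH/POLR2A; bidirectional fit vs DMSO.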

Read-out in assay [11]: ABC Transporter (ABCC3), ABCC3 (gene 8714)
The experiment in a line: LTEA_HepaRG_ABCC3: Life Technologies and Expression Analysis (LTEA) Assay for ABC Transporter (ABCC3) using HepaRG (AID 2283462). In outline:
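Human HepaRG, 48 h dosing, 8-pt half-log series from 100 uM, 0.5% DMSO vehicle, duplicates. ABCC3 mRNA by TaqMan qRT-PCR, housekeeping-normalized; bidirectional curve fit vs DMSO.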

Read-out in assay [12]: ABC Transporter (ABCB11), ABCB11 (gene 8647)
The experiment in a line: LTEA_HepaRG_ABCB11: Life Technologies and Expression Analysis (LTEA) Assay for ABC Transporter (ABCB11) using HepaRG (AID 2283463). The essentials:
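Using HepaRG cultures held in 0.5% DMSO, chemicals were tested at half-log dilutions from 100 uM for 48 h. Induction or suppression of ABCB11 mRNA, normalized to ACTB, GAPDH and POLR2A, was fitted bidirectionally against vehicle.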

Read-out in assay [13]: ABC Transporter (ABCC2), ABCC2 (gene 1244)
As to the kind of experiment: LTEA_HepaRG_ABCC2: Life Technologies and Expression Analysis (LTEA) Assay for ABC Transporter (ABCC2) using HepaRG (AID 2283464). In outline: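 HepaRG, 48 h post-plating; serum-free induction medium; cpd 8-pt, 100 uM top, half-log, 0.5% DMSO, duplicate, 48 h. Readout: ABCC2 mRNA by qRT-PCR, norm. ACTB/GAPDH/POLR2A. Bidirectional fit vs DMSO baseline.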

Read-out in assay [14]: Broad substrate specificity ATP-binding cassette transporter ABCG2 (Homo sapiens) (UniProt Q9UNQ0)
The experiment in a line: LTEA_HepaRG_ABCG2: Life Technologies and Expression Analysis (LTEA) Assay for ABC Transporter (ABCG2) using HepaRG (AID 2283465). The essentials: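 Gene expression of ABCG2 in HepaRG liver cells is quantified by qRT-PCR following 48 h exposure across an eight-point series topping at 100 uM. Values come from bidirectional fitting relative to DMSO vehicle.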

Read-out in assay [15]: ATP-citrate lyase (ACLY), ACLY (gene 47)
The experiment in a line: LTEA_HepaRG_ACLY: Life Technologies and Expression Analysis (LTEA) Assay for ATP-citrate lyase (ACLY) using HepaRG (AID 2283466). The essentials: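 ACLY expression changes in human HepaRG liver cells are quantified by qRT-PCR after 48 h exposure to test chemicals (maximum 100 uM, half-log steps). Values are fitted in both directions relative to 0.5% DMSO vehicle.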

Read-out in assay [16]: Peroxisomal acyl-coenzyme A oxidase 1 (ACOX1) gene, ACOX1 (gene 51)
The experiment in a line: LTEA_HepaRG_ACOX1: Life Technologies and Expression Analysis (LTEA) Assay for Peroxisomal acyl-coenzyme A oxidase 1 (ACOX1) gene using HepaRG (AID 2283467). The essentials:
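Human HepaRG hepatic cultures, 48 h treatment with test chemicals up to 100 uM. ACOX1 expression read by qRT-PCR relative to 0.5% DMSO vehicle.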

Read-out in assay [17]: Alkaline Phosphatase, Placental (ALPP) gene, ALPP (gene 250)
As to the kind of experiment: LTEA_HepaRG_ALPP: Life Technologies and Expression Analysis (LTEA) Assay for Alkaline Phosphatase, Placental (ALPP) gene using HepaRG (AID 2283468). In outline: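 HepaRG, 48 h plating then 48 h dosing, serum-free induction medium, 0.5% DMSO. 8 conc, half-log, max 100 uM, duplicates. Endpoint: ALPP transcript by qRT-PCR, housekeeping-normalized; gain or loss fitted vs DMSO.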

Sequence of Broad substrate specificity ATP-binding cassette transporter ABCG2 (Homo sapiens) (Q9UNQ0 whole entry, looked up): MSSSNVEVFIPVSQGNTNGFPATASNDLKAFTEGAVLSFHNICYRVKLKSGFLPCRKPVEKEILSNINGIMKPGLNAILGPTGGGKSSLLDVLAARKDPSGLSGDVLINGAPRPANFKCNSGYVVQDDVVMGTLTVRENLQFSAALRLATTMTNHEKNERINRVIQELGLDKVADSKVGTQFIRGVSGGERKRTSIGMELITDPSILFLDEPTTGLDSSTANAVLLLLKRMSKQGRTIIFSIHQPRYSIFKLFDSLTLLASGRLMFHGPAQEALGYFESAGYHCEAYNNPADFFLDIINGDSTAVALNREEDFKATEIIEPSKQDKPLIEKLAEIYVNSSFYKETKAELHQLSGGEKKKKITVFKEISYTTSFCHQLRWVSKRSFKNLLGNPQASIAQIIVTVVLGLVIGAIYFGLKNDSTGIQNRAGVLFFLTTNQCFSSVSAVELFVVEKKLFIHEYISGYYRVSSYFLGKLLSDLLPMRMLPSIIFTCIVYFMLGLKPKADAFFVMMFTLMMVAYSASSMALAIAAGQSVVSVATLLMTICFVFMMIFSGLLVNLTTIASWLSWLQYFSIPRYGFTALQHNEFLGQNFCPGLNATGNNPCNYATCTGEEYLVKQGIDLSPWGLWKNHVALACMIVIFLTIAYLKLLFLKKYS

Take `Cc1ccc(C(C)C)c(O)c1`: the outcome in [1], in assay [2], in assay [3], in assay [4], in assay [5] and in [6] was inactive. Also, the result in [7], in assay [8], in [9], in assay [10], in assay [11] and in assay [12] was inactive. The call in assay [13], in assay [14], in assay [15], in [16] and in [17] was inactive.

For the compound `CCCCOC(=O)CCCCCCCCC(=O)OCCCC`, the call in [2], in [3], in assay [4], in [5], in assay [6] and in assay [7] was inactive. For the same compound, the result in assay [8], in assay [9], in [10], in assay [11], in assay [12] and in [13] was inactive. Besides, the call in [14], in assay [15], in [16] and in assay [17] was inactive.

In the case of `CN1CCCC1=O`, the compound was classed as inactive in assay [1], in assay [2], in [3], in assay [4], in assay [5] and in assay [7]. In addition, the outcome in assay [8], in assay [10], in [11], in [12], in assay [13] and in assay [14] was inactive. Besides, the call in assay [15], in assay [16] and in [17] was inactive. Also, the AC50 in [6] was 50 µM (active).

As for `CCCCc1ccc2c(n1)[C@@H](c1ccc(OC)cc1C[C@H](C)C(=O)O)[C@H](C(=O)O)[C@H]2c1ccc2c(c1)OCO2`, the outcome in assay [1], in assay [2], in [3], in assay [4], in [5] and in assay [7] was inactive. Moreover, the result in [8], in assay [10], in [11], in [12], in assay [13] and in assay [14] was inactive. Besides, the compound was called inactive in assay [15], in [16] and in [17]. Also, the AC50 in assay [6] was 71.7 µM (active).

As a reminder, the AC50 is the midpoint of the concentration-response curve, whichever way the signal moves.
